Hits are enriched below; roughly 15% of the tested compounds scored in any of these assays.
SARS PLpro yeast – blocks SARS-CoV papain-like protease in a yeast assay; Potency, µM (top dose mostly 32.9 µM), for inactives: at the top dose activity, positive = growth rescue, hits mostly activators; S. cerevisiae expressing SARS-CoV PLpro, growth rescue; hit rate 0.19% among 330,000; calls by dose curve; note: potency is the fitted concentration of half-maximal effect; 0% is about no effect; nearly all actives have a fitted effect of over 55% in size
Pf growth 96h – inhibits malaria parasite growth, 96 h; Potency, µM (top dose mostly 28.7 µM), for inactives: at the highest dose activity change, negative = inhibition, most hits filed as inhibitors; P. falciparum luciferase reporter growth, 96 h; AID 504834; hit rate 6.9% among 320,000; note: potency is the fitted concentration of half-maximal effect; % is set by controls: 0 for no effect and ±100 for the full control effect
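Erythrocytes infected with luciferase-expressing P. falciparum were dispensed at 2% hematocrit and 0.05% parasitemia (final), then incubated with compounds 96 hours at 37 C in 5% CO2. Luminescence after detection reagent addition reported growth.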
Sm TGR inh – blocks Schistosoma mansoni thioredoxin glutathione reductase. Q962Y6. purified TGR, DTNB reduction, TNB absorbance 405 nm. Potency, µM (top dose mostly 114 µM), for inactives: at the top dose activity change, negative = inhibition, hits mostly inhibitors. hit rate 3% among 360,000. AID 485364; note: potency is the fitted concentration of half-maximal effect; % is set by controls: 0 for no effect and ±100 for the full control effect; nearly all actives have a fitted effect of over 60% in size
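TGR 20 nM + NADPH 100 uM (dispensed conc.), cpd preinc 15 min RT; start with NADPH (500 uM addition) then DTNB (15 mM addition). Kinetic TNB absorbance, 405 nm filter. Four-parameter Hill fit across titration.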
HCV inh – blocks hepatitis C virus; hit rate 3.4% among 340,000; Huh7.5.1 HCVcc-Cre infection, luciferase reporter, 44 h; Potency, µM (titrated, usually from 41.8 µM), inactives show top-dose activity change, negative = inhibition, most hits filed as inhibitors; note: potency is the fitted concentration of half-maximal effect; % is set by controls: 0 for no effect and ±100 for the full control effect
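Infectious HCV cell culture screen: compound-treated cells (1,000/well, pre-plated 4 h) are infected with HCVcc-Cre at roughly 0.5 moi and grown 44 h. Infection is quantified by luciferase signal after 15 min substrate incubation at room temperature.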
Pf growth 48h – P. falciparum growth inhibition at 48 hours (one generation). P. falciparum luciferase growth in erythrocytes, 48 h. Potency, µM (doses to about 28.7 µM), for inactives: at the highest dose activity change, negative = inhibition, actives largely listed as inhibitors. hit rate 5.9% among 310,000; note: potency is the fitted concentration of half-maximal effect; % is set by controls: 0 for no effect and ±100 for the full control effect
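Luciferase-expressing P. falciparum in infected erythrocytes (2% hematocrit, 0.1% parasitemia final) in RPMI 1640/0.5% Albumax were exposed to compound for 48 hours at 37 C, 5% CO2; growth read as luminescence.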
HCMV inh – blocks human cytomegalovirus replication; HFF cells, HCMV-luciferase reporter, 72 h; active compounds read low; hit rate 4.5% among 410,000; activity change, negative = inhibition, % at 57.5 µM; AID 1259415; in the data active = activity change below about -60%; inconclusive = no clear call, values can overlap the other calls; inactive = above about -39%; note: % is set by controls: 0 for no effect and ±100 for the full control effect
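Compounds were evaluated in HFFs infected with an HCMV luciferase reporter virus (MOI 1 PFU/cell). Luciferase in lysates collected 72 h post infection served as the replication measure.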
The depositor's hits bear a star; ? = inconclusive; · = no result given; + = active, no number; [ ] = remark or other dose. Unless noted, calls come from the whole dose curve; as a rule, active = well fitted curve in the direction sought with a large enough effect; inconclusive = small, poorly fitted or top-dose-only effect, or another doubt; inactive = no such curve, though single readings can be large; an effect the other way counts as inactive or inconclusive.

SMILES	SARS PLpro yeast	Pf growth 96h	Sm TGR inh	HCV inh	Pf growth 48h	HCMV inh
Cc1ccc2[nH]c3c(c2c1)CN(C(=O)CN1CCCc2ccccc21)CC3	1%	4.7µM*	32µM*	?	4.1µM*	9
O=Cc1ccc(-c2ccccc2OC(F)(F)F)o1	-1%	10%	-22%	6%	·	-7
COc1ccc(N2CCN(S(=O)(=O)CCNC(=O)Cc3ccc(OC)c(OC)c3)CC2)cc1	·	·	-16%	·	·	2
COc1ccc(-c2cc(-c3ccc4c(c3)NC(=O)CO4)nc3c2COc2ccc(F)cc2-3)cc1	·	·	11%	·	·	-2
CN(C)S(=O)(=O)c1cccc(NC(=O)CSc2nc3c(cc2C#N)C(=O)CC(C)(C)C3)c1	-2%	?	2%	5µM*	9.3µM*	-80*
O=C(C[n+]1ccc(-c2cc(C(=O)Nc3cccc(C(F)(F)F)c3)c3ccccc3n2)cc1)c1cccc([N+](=O)[O-])c1	-2%	3.3µM*	45µM*	13µM*	?	-66*
COC(=O)c1sc(NC(=O)C2CCCCC2C(=O)O)c(C(=O)OC)c1C (stereo unspecified)	6%	·	-3%	1%	-23%	-10
O=C(Nc1cccc(Cl)c1)c1ccc2nc(CCc3ccccc3)oc2c1	·	·	6%	·	·	40
Cc1cccc(Nc2nc(-c3ccccc3)c3cc(C)ccc3n2)c1	·	·	-1%	·	·	-34
O=C1N2CCCCC1(Sc1ccccc1)CCC2 (stereo unspecified)	·	·	·	·	·	-26
Cc1cccc(C)c1NC(=O)CN(C)C(=O)c1ccc(-c2cccc(C(F)(F)F)c2)o1	6%	?	?	?	12µM*	-32
Cc1ccc(-n2c(-c3ccc(Cl)cc3)c[n+]3c2CCC3)cc1	0%	0.1µM*	14%	?	0.26µM*	-91*
Cc1cc(F)ccc1-c1cc(C(=O)NCc2cccs2)[nH]n1	·	·	·	·	·	-9
CN(C)c1nnnn1-c1cccc(Oc2ncc(C(F)(F)F)cc2Cl)c1	-1%	-8%	0%	?	-10%	-24
COc1ccc(/C=N/NC(N)=S)cc1	27%	24%	-1%	?	23%	13
CCOc1ccc(C(=O)O[C@H]2[C@H](Cc3ccccc3)NS(=O)(=O)[C@H]3C[C@@H]4C=C[C@]23O4)cc1	3%	4.7µM*	-10%	?	2.1µM*	9
O=C(COc1ccc(S(=O)(=O)N2CCOCC2)cc1Cl)NCc1ccco1	3%	17%	-31%	-5%	-12%	-13
c1ccc2c(c1)CCN(c1nc3ccccc3n3cnnc13)C2	-7%	?	-22%	?	·	65
Oc1ccc(Br)cc1/C=N/N1CCCCC1	0%	148%	7%	21%	95%	9
CC(C)C[C@H](NC(=O)NC1CCCc2ccccc21)C(=O)O (stereo partly specified)	2%	17%	1%	7%	2.3µM*	-13
COc1ccc(C2/C(=C(/O)c3ccc(C)cc3)C(=O)C(=O)N2CCCN2CCOCC2)cc1 (stereo unspecified)	1%	?	45µM*	9%	14%	1
O=C(NCc1ccccc1Cl)c1cc(C(=O)C2CC2)c[nH]1	4%	-9%	10%	-29%	?	31
O=C(O)c1ccc(CS(=O)(=O)c2ccc(Br)cc2)cc1	3%	?	1%	0%	2%	19
CCOc1ccc(C(=O)Nc2ccccc2N2CCN(C(=O)c3ccccc3)CC2)cc1[N+](=O)[O-]	0%	1.7µM*	3%	?	1.3µM*	23
O=C(Cc1ccc2c(c1)OCCO2)Nc1cc(C(F)(F)F)ccc1N1CCOCC1	-4%	?	0%	?	15µM*	-31
SMILES	SARS PLpro yeast	Pf growth 96h	Sm TGR inh	HCV inh	Pf growth 48h	HCMV inh
COc1ccc(C(=O)N(C)C2CCCN(Cc3ccccc3F)C2)cc1C (stereo unspecified)	6%	5.2µM*	1%	?	?	22
O=C(COC(=O)c1cc(S(=O)(=O)N2CCOCC2)ccc1F)NCc1ccco1	6%	?	45µM*	18%	54%	16
CCC(C(=O)NC1CCCC1)N(C(=O)Cn1nnc(-c2ccc(OC)c(OC)c2)n1)C1CCCCC1 (stereo unspecified)	-2%	?	0%	10%	9.3µM*	-4
O=C(Cn1cnc2ccccc2c1=O)N1CCN(c2ccccc2)CC1	-6%	-4%	-1%	13%	0%	12
COc1ccc(C(CNC(=O)CCNS(=O)(=O)c2ccc(Br)cc2)N2CCOCC2)cc1 (stereo unspecified)	·	·	·	-3%	·	0
COc1ccc(N2CCN(C(=O)CCCC(=O)c3ccccc3)CC2)cc1	1%	12%	3%	-3%	11%	4
COc1cccc(C(=O)Nc2nc(-c3nnn(-c4cc(C)ccc4C)c3C)ns2)c1	·	·	2%	·	·	-12
Cc1ccccc1-n1nc(CO)c(C(=O)NCc2cccnc2)n1	·	·	4%	·	·	-6
O=C(CC(=O)Nc1nc(C23CC4CC(CC(C4)C2)C3)cs1)NCCO	-3%	9.3µM*	-7%	7%	13µM*	-22
CC1=C(C(=O)Nc2cc(C(=O)N3CCC(C)CC3)ccc2C)SCCO1	4%	?	-5%	8%	11%	-63*
O=C(c1[nH]c(C(F)(F)F)nc1-c1ccccc1)N1CCc2ccccc2C1	·	·	·	·	·	-5
Cn1c(C(=O)OCC(=O)NCc2ccc(F)cc2)cc2occc21	1%	25%	-31%	-24%	2%	-17
COc1cccc(C2=NO[C@@H]3C(=O)N(Cc4ccccc4)C(=O)[C@H]23)c1OC	5%	-4%	50µM*	10%	15%	45
CCC(C)(C#CCN1CCCCC1)OCCC#N (stereo unspecified)	-1%	?	40µM*	-13%	15%	7
Cc1cc(C)c2c(CC(=O)NC3CCS(=O)(=O)C3)coc2c1 (stereo unspecified)	-2%	?	-9%	-3%	22%	+
CC(=O)OC1COC(N2CCc3cc(Br)c([N+](=O)[O-])cc32)C(OC(C)=O)C1OC(C)=O (stereo unspecified)	4%	·	-3%	6%	-9%	-6

Compound activity: PubChem BioAssay, National Center for Advancing Translational Sciences (NCATS)
